# Data as given in PubChem BioAssay (NCATS).
# Records with an inconclusive call do not appear. Activity calls are given as the source filed them. Calls come from the whole dose curve; as a rule, active = well fitted curve in the direction sought with a large enough effect; inconclusive = small, poorly fitted or top-dose-only effect, or another doubt; inactive = no such curve, though single readings can be large; an effect the other way counts as inactive or inconclusive.
# Biological target: Cytochrome P450 2C19 (Homo sapiens) (UniProt P33261)
# Assay: qHTS Assay for Inhibitors and Substrates of Cytochrome P450 2C19 (AID 899); note: nearly all actives have a fitted effect of over 60% in size; note: potency is the fitted concentration of half-maximal effect; for activity, negative = inhibition: % is set by controls: 0 for no effect and ±100 for the full control effect
# Conditions: recombinant CYP2C19, luciferin-H EGE luminescence; series mostly up to 57.1 µM; activity, negative = inhibition: at the top concentration
# Method in brief: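 5nM enzyme + 10uM Luciferin-H EGE (=KM), 50mM KPO4; cpd pin-transferred, 10 min 37C; NADPH regen, 60 min 37C; stopped w/ luciferin detection reagent, 20 min; luminescence. Normalized to 57uM ketoconazole (AC100).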
# Chain of Cytochrome P450 2C19 (Homo sapiens) (P33261 whole entry, looked up): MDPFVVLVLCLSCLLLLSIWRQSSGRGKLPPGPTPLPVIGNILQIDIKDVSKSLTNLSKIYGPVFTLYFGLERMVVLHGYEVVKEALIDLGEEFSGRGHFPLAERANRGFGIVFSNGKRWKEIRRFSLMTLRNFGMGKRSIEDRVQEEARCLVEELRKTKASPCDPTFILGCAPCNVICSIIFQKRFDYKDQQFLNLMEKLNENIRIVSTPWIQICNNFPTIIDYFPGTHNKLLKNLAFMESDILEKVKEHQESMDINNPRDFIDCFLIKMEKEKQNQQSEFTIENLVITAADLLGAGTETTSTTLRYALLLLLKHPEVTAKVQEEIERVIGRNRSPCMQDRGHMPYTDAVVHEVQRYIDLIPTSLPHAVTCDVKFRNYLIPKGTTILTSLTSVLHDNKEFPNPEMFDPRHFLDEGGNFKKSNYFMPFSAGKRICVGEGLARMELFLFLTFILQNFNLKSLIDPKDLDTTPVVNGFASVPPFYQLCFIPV
SMILES,Potency,"activity, negative = inhibition"
O=NN(Cc1ccc(Cl)cc1)[C@@H](C(=O)O)c1ccccc1,398 nM (active),
C[C@H](CCC(=O)O)[C@H]1CC[C@]2(C)[C@@H]3C(=O)C[C@H]4C(C)(C)[C@@H](O)CC[C@]4(C)[C@H]3C(=O)C[C@@]12C,,60.6% [at 11.4 µM] (inactive)
Cc1ccc(C(=O)O[C@@H](C(=O)O)[C@@H](OC(=O)c2ccc(C)cc2)C(=O)O)cc1 (tested in a mixture with another compound),,95.9% (inactive)
N[C@H](CCC(=O)N[C@H](CSN=O)C(=O)NCC(=O)O)C(=O)O,1580 nM (active),

# Biological target: Alpha-galactosidase (Coffea arabica) (UniProt Q42656)
# Assay: Counterscreen for Glucocerebrosidase Inhibitors: qHTS Assay for Coffee Bean alpha-Galactosidase at pH 4.5 (AID 957);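 note: plate controls were enzyme alone for no effect and no enzyme for full effect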
# Conditions: purified coffee bean alpha-galactosidase, fluorogenic substrate; series mostly up to 76.9 µM; activity change, negative = inhibition: at the top concentration
# Method in brief: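 Green coffee bean enzyme (2 nM final) was incubated with compounds (0.7 nM to 77 uM) and 4-methylumbelliferyl alpha-D-galactopyranoside (80 uM final) in 50 mM citric acid, 0.005% Tween-20, pH 4.5, 20 min at room temperature; AC50 from Hill fits.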
# Chain of Alpha-galactosidase (Coffea arabica) (Q42656 whole entry, looked up): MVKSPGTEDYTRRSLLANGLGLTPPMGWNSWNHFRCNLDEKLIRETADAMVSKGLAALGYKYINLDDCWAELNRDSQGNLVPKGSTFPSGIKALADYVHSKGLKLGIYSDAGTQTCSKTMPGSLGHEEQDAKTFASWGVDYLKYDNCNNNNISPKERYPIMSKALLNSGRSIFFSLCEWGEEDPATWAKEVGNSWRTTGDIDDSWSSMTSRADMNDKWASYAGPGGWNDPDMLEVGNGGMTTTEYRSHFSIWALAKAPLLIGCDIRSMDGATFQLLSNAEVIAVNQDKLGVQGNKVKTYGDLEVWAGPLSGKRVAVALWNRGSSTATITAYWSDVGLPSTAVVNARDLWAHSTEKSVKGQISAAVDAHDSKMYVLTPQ
row,SMILES,"activity change, negative = inhibition"
1,CNc1ncnc2c1ncn2[C@@H]1O[C@@H](CO)[C@H](O)[C@@H]1O,0.863% (inactive)
2,CCCCCCCCCCCCCCCCCC(=O)NC[C@@H](COP(=O)([O-])OCC[N+](C)(C)C)OCC,-3.16% (inactive)
3,CN1CCc2cc(Cl)c(O)cc2[C@H](c2ccccc2)C1,1.03% (inactive)
4,N=C1Sc2ccccc2C2=NCCCN12,0.329% (inactive)
5,COc1cc2nc(N3CCN(C(=O)OCc4ccccc4)[C@H](C(=O)NC(C)(C)C)C3)nc(N)c2cc1OC,2.05% (inactive)
6,Fc1cccc(/C=N\N=C/c2cccc(F)c2)c1,-2.22% (inactive)
7,C[C@@H](COc1ccc(/C=C\c2ccccc2)cc1)[N+](C)(C)C,-0.304% (inactive)
8,C[C@H](NCCc1ccc(O)cc1)[C@@H](O)c1ccc(O)cc1,1.24% (inactive)
9,CC[C@]1(O)C[C@H]2CN(CCc3c([nH]c4ccccc34)[C@](C(=O)OC)(c3cc4c(cc3OC)N(C)[C@@H]3[C@](O)(C(=O)OC)[C@H](OC(C)=O)[C@]5(CC)C=CCN6CC[C@]43[C@@H]65)C2)C1,-1.46% (inactive)
